Experiment [1] addresses Retinoic acid receptor RXR-alpha (Homo sapiens) (UniProt P19793). As to the kind of experiment: ATG_RXRa_TRANS: Attagene TRANS-FACTORIAL HepG2 Assay for human Retinoid X Receptor alpha (RXRa) (AID 2283012; active = hit-call score of the fitted dose curve at least 0.9, where 1 is the maximum). In short, it runs like this:
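Read-out: fluorescent reporter-transcript fragments quantified by capillary electrophoresis after RT-PCR. Transiently transfected HepG2 cells carrying GAL4-UAS reporters and NR-GAL4 chimeras were exposed to chemical for 24 h; activity scored as increase over DMSO.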

The target in experiment [2] is human Retinoid X Receptor beta (RXRb), RXRB (gene 6257) (UniProt P28702). As to the kind of experiment: ATG_RXRb_TRANS: Attagene TRANS-FACTORIAL HepG2 Assay for human Retinoid X Receptor beta (RXRb) (AID 2283013; active = hit-call score of the fitted dose curve at least 0.9, where 1 is the maximum). In short, it runs like this: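 Read-out: reporter mRNA induction via RT-PCR plus capillary electrophoresis fluorescence, analysed as signal increase relative to DMSO. Cells were human HepG2, transiently transfected with GAL4-UAS reporter constructs and chimeric receptor-Gal4 fusions, dosed for 24 h.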

Read-out in experiment [3]: E-selectin (Homo sapiens) (UniProt P16581)
As to the kind of experiment: BSK_3C_Eselectin: BioMAP Diversity Plus: 3C Assay for Eselectin Biomarker Activity (AID 2283015).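 As to outcome: cell surface E-selectin protein quantified by ELISA 24 h after dosing.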 The settings on record: primary human endothelial cells (HUVEC); actives raise or lower the signal. In outline:
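ELISA read-out of E-selectin on endothelial monolayers after 24 h chemical treatment. Human umbilical vein primary cells served as the system, with DMSO defining baseline activity for bidirectional fitting.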

Read-out in experiment [4]: Interleukin-1 alpha (IL1a), IL1A (gene 3552)
As to the kind of experiment: BSK_BE3C_IL1a: BioMAP Diversity Plus: BE3C Assay for Interleukin-1 alpha (IL1a) Biomarker Activity (AID 2283016). The settings on record: primary human bronchial epithelial cells; actives raise or lower the signal. In short, it runs like this: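 ELISA read-out of IL-1a from human lung bronchial epithelial primary cells, 24 h post-dose. Gain or loss of signal fitted relative to DMSO negative control.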

Read-out in experiment [5]: Monocyte Chemoattractant Protein-1 (MCP1), CCL2 (gene 6347)
As to the kind of experiment: BSK_3C_MCP1: BioMAP Diversity Plus: 3C Assay for Monocyte Chemoattractant Protein-1 (MCP1) Biomarker Activity (AID 2283017). The conditions noted are these: primary human endothelial cells (HUVEC); actives raise or lower the signal. In outline:
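ELISA read-out of MCP-1 from human umbilical vein endothelial cell cultures harvested 24 h post-dosing. Gain or loss of signal was fitted relative to DMSO.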

Read-out in experiment [6]: Monocyte Chemoattractant Protein-1 (MCP1), CCL2 (gene 6347)
In words: BSK_4H_MCP1: BioMAP Diversity Plus: 4H Assay for Monocyte Chemoattractant Protein-1 (MCP1) Biomarker Activity (AID 2283018). The conditions noted are these: primary human endothelial cells (HUVEC); actives raise or lower the signal. In short, it runs like this:
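HUVEC primary cells, 24 h post-dose, MCP-1 by ELISA. Gain or loss of signal fitted bidirectionally vs DMSO baseline. Cytotoxicity: SRB stain (0.1% after 10% TCA fixation), read 560 nm, parallel cultures.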

Read-out in experiment [7]: Human Leukocyte Antigen - DR isotype (HLADR), HLA-DRA (gene 3122)
As to the kind of experiment: BSK_3C_HLADR: BioMAP Diversity Plus: 3C Assay for Human Leukocyte Antigen - DR isotype (HLADR) Biomarker Activity (AID 2283019).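 As to outcome: ELISA of cell-surface HLA-DR on HUVEC 24 h after dosing.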 The conditions noted are these: primary human endothelial cells (HUVEC); actives raise or lower the signal. In outline:
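ELISA readout of surface HLA-DR on human umbilical vein endothelium, taken 24 h after chemical treatment. Gain- and loss-of-signal were both fitted relative to DMSO.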

Read-out in experiment [8]: Interleukin-8 (IL8), CXCL8 (gene 3576)
In words: BSK_3C_IL8: BioMAP Diversity Plus: 3C Assay for Interleukin-8 (IL8) Biomarker Activity (AID 2283020). The conditions noted are these: primary human endothelial cells (HUVEC); actives raise or lower the signal. In short, it runs like this: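 HUVEC, 3C stimulation; 24 h compound exposure; IL-8 read by ELISA; gain or loss of signal fitted relative to DMSO control.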

Read-out in experiment [9]: Monokine induced gamma interferon (MIG), CXCL9 (gene 4283)
In words: BSK_3C_MIG: BioMAP Diversity Plus: 3C Assay for Monokine induced gamma interferon (MIG) Biomarker Activity (AID 2283021).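 As to AC50: MIG protein level measured by immunoassay in the treated endothelial cultures.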 The conditions noted are these: primary human endothelial cells (HUVEC); actives raise or lower the signal. In short, it runs like this:
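HUVEC, 3C system; 24 h chemical exposure; MIG by ELISA; bidirectional fit vs DMSO baseline.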

A short description of experiment [10]: BSK_3C_SRB: Viability Assessment in the BioMAP Diversity Plus: 3C Assay (AID 2283023).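 Also: fitted both ways against DMSO so a hit may be signal rise or drop.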 The settings on record: primary human endothelial cells (HUVEC). In outline: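 Absorbance at 560 nm of sulforhodamine B-stained (0.1%) total protein served as a cytotoxicity readout in human umbilical vein endothelial cells, 24 h after chemical treatment. Signal was fitted bidirectionally relative to DMSO.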

Read-out in experiment [11]: Matrix Metallopeptidase 1 (MMP1), MMP1 (gene 4312)
In words: BSK_BE3C_MMP1: BioMAP Diversity Plus: BE3C Assay for Matrix Metallopeptidase 1 (MMP1) Biomarker Activity (AID 2283024). The conditions noted are these: primary human bronchial epithelial cells; actives raise or lower the signal. In outline:
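ELISA read-out of MMP1 in human lung bronchial epithelial primary cultures, 24 h post-dose; bidirectional curve fit vs DMSO baseline, gain or loss of signal scored.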

The nature of experiment [12]: BSK_3C_Vis: BioMAP Diversity Plus: 3C Assay for Morphology Visualization (AID 2283025).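 Also: fitted both ways so gain or loss versus DMSO counts.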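 As to AC50: light microscopy image of cell morphology used as background control.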 The conditions noted are these: primary human endothelial cells (HUVEC). In short, it runs like this:
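HUVEC, 3C system; light microscopy of morphology at 24 h post-dose. Bidirectional fit vs DMSO baseline. Secondary readout, background-control function.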

The nature of experiment [13]: BSK_4H_SRB: Viability Assessment in the BioMAP Diversity Plus: 4H Assay (AID 2283027).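 Also: cells exposed to compound for 24 h before staining.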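 As to AC50: curves fitted both ways versus DMSO so AC50 may be loss or gain.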 The settings on record: primary human endothelial cells (HUVEC). In outline: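 HUVEC, 24 h post-dose; 10% TCA fix, 0.1% SRB stain, A560 nm. Total protein = overt cytotoxicity, parallel to biomarker read. Bidirectional fit vs DMSO baseline.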
A short description of experiment [14]: BSK_BE3C_SRB: Viability Assessment in the BioMAP Diversity Plus: BE3C Assay (AID 2283028). The settings on record: primary human bronchial epithelial cells. In outline: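 Cells (human bronchial epithelial, primary) are treated with chemicals, and after 24 h the parallel cultures are fixed in 10% TCA. These are then stained with 0.1% SRB and read at 560 nm. Gain or loss of signal is fitted relative to DMSO.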

Read-out in experiment [15]: Thrombomodulin, THBD (gene 7056)
In words: BSK_3C_Thrombomodulin: BioMAP Diversity Plus: 3C Assay for Thrombomodulin Biomarker Activity (AID 2283029). The settings on record: primary human endothelial cells (HUVEC); actives raise or lower the signal. In outline:
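HUVEC, 3C conditions; compound 24 h; thrombomodulin by ELISA; bidirectional curve fit vs DMSO baseline; parallel SRB total-protein staining for cytotoxicity.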

Read-out in experiment [16]: Urokinase-type plasminogen activator receptor (uPAR), PLAUR (gene 5329)
As to the kind of experiment: BSK_4H_uPAR: BioMAP Diversity Plus: 4H Assay for Urokinase-type plasminogen activator receptor (uPAR) Biomarker Activity (AID 2283030). The settings on record: primary human endothelial cells (HUVEC); actives raise or lower the signal. In short, it runs like this:
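Cell-surface uPAR ELISA signal, measured 24 h after dosing human umbilical vein endothelial cells, was analyzed with bidirectional fitting relative to DMSO. Parallel SRB staining of total protein tracked overt cytotoxicity.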

Read-out in experiment [17]: Vascular endothelial growth factor receptor 2 (Homo sapiens) (UniProt P35968)
In words: BSK_4H_VEGFRII: BioMAP Diversity Plus: 4H Assay for Vascular endothelial growth factor receptor 2 (VEGFR2) Biomarker Activity (AID 2283031).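 As to AC50: cell-surface VEGFR2 protein level quantified by ELISA.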 The conditions noted are these: primary human endothelial cells (HUVEC); actives raise or lower the signal. In short, it runs like this: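 ELISA read-out of VEGFRII in primary human umbilical vein endothelium, taken 24 h after chemical treatment. Responses are expressed relative to DMSO, with bidirectional fitting.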

Read-out in experiment [18]: Pselectin, SELP (gene 6403)
In words: BSK_4H_Pselectin: BioMAP Diversity Plus: 4H Assay for Pselectin Biomarker Activity (AID 2283026). The settings on record: primary human endothelial cells (HUVEC); actives raise or lower the signal. In short, it runs like this: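 HUVEC, 24 h chemical exposure; P-selectin read by ELISA. Bidirectional curve fit vs DMSO baseline; gain or loss of signal scored.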

Experiment [19] concerns the target human Thyroid Receptor alpha (THRa1), THRA (gene 7067) (UniProt P10827). As to the kind of experiment: ATG_THRa1_TRANS: Attagene TRANS-FACTORIAL HepG2 Assay for human Thyroid Receptor alpha (THRa1) (AID 2283014; active = hit-call score of the fitted dose curve at least 0.9, where 1 is the maximum). In outline:
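Reporter transcript induction, read by capillary electrophoresis of 6-FAM-labelled RT-PCR products, reflects activity of a transfected THRa1-Gal4 fusion in HepG2 liver cells. Cells were dosed for 24 h; activity was fitted in the positive direction against DMSO.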

The target in experiment [20] is human Vitamin D Receptor (VDR), VDR (gene 7421) (UniProt P11473). In words: ATG_VDR_TRANS: Attagene TRANS-FACTORIAL HepG2 Assay for human Vitamin D Receptor (VDR) (AID 2283022; active = hit-call score of the fitted dose curve at least 0.9, where 1 is the maximum). In short, it runs like this: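 Steps: transfect HepG2 with GAL4-UAS-driven reporter constructs; dose compounds 24 h; isolate RNA, reverse-transcribe, PCR-amplify with 6-FAM-labelled primer extension and HpaI digestion; quantify fragments by capillary electrophoresis relative to DMSO.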

Results filed as inconclusive are left out. The source made the active and inactive calls. The calls were made as follows, unless noted: active = hit-call score of the fitted dose curve at least 0.9, where 1 is the maximum; inactive = score below 0.9.

By AC50 is commonly meant the concentration giving half of the maximal activity seen.

Sequence of E-selectin (Homo sapiens) (P16581 whole entry, looked up): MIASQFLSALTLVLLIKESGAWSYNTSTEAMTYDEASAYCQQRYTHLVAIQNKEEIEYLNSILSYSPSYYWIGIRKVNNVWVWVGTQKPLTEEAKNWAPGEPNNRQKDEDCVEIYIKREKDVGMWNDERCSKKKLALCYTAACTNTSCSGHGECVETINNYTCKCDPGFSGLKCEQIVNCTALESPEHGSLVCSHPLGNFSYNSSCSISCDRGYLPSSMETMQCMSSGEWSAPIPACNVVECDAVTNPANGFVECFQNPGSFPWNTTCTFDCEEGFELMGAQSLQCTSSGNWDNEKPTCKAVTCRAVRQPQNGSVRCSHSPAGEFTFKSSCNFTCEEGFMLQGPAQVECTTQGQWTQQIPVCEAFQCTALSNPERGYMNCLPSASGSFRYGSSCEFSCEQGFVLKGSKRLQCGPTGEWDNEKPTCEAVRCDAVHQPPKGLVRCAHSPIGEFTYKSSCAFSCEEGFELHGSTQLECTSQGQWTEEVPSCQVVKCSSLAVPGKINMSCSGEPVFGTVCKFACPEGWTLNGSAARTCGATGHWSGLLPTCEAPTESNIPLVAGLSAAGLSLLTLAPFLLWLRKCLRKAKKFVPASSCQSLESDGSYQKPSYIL
Sequence of human Retinoid X Receptor beta (RXRb), RXRB (gene 6257) (P28702 whole entry, looked up, the tested form may be a part): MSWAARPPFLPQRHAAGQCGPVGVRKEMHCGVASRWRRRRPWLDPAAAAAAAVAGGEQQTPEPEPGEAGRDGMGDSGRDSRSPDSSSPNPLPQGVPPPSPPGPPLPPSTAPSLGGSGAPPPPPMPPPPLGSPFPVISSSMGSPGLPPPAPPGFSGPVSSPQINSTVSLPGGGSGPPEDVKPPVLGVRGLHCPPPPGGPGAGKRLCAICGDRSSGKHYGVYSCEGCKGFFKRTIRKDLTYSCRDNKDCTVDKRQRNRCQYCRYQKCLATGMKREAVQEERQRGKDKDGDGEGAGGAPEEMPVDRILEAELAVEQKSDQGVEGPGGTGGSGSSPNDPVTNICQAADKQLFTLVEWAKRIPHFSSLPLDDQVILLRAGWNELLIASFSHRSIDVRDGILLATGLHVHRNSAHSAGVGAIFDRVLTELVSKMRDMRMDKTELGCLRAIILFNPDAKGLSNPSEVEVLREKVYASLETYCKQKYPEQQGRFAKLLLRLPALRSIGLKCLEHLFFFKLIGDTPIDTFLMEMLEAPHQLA
Sequence of human Vitamin D Receptor (VDR), VDR (gene 7421) (P11473 whole entry, looked up, the tested form may be a part): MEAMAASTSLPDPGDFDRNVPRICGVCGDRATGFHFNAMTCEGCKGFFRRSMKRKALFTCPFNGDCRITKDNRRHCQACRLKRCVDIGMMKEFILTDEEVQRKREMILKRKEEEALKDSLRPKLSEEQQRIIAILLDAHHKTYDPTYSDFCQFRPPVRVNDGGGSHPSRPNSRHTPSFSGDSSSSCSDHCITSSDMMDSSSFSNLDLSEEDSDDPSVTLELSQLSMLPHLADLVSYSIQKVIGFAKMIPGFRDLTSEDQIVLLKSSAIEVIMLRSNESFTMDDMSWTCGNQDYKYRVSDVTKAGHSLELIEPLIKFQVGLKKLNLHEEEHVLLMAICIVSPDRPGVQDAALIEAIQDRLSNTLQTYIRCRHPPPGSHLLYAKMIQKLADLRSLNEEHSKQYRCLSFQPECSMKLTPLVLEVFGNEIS
Sequence of Retinoic acid receptor RXR-alpha (Homo sapiens) (P19793 whole entry, looked up, the tested form may be a part): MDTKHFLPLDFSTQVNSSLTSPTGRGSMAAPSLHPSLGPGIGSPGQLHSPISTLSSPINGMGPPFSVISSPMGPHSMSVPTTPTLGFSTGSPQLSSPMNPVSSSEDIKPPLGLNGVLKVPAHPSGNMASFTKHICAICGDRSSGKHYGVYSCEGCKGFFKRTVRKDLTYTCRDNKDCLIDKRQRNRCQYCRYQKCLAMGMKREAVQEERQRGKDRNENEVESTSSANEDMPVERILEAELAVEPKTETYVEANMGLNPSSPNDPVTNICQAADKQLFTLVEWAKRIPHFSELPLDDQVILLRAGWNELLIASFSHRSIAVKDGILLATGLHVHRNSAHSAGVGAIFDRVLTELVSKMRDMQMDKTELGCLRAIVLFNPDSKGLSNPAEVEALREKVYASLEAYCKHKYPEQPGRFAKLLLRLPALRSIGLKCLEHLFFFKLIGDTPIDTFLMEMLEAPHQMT
Sequence of human Thyroid Receptor alpha (THRa1), THRA (gene 7067) (P10827 whole entry, looked up, the tested form may be a part): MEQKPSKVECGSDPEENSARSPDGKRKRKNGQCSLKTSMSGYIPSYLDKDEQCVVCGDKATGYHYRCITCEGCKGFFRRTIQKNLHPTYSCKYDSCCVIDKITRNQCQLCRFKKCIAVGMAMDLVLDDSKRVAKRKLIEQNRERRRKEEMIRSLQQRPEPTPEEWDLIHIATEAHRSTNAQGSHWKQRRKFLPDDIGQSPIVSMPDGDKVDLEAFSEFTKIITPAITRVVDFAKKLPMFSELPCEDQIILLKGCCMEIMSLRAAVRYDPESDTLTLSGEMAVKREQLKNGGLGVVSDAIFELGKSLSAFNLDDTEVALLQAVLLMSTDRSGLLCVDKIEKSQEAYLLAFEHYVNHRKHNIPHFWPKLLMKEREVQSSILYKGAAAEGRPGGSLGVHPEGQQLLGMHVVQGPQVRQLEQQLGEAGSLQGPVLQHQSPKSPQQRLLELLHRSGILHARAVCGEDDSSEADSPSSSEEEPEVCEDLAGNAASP

As to `CC(C)COC(=O)c1ccccc1C(=O)OCC(C)C`, the outcome in experiment [1], in experiment [4], in experiment [9], in experiment [11], in experiment [12] and in experiment [13] was inactive. The outcome in experiment [14], in experiment [15], in [16] and in experiment [17] was inactive. Further, the AC50 in experiment [2] was 43.6 µM (active); in experiment [3], 28.8 µM (active); in experiment [5] it was 37 µM (active); in [6] it was 20 µM (active); in experiment [7] it was 32.3 µM (active); in [8], 31.5 µM (active). In addition, the AC50 in [10] is 31.5 µM (active).

`N#CC(Br)Br`: the molecule was called inactive in [1], in experiment [2], in [3], in experiment [4], in [5] and in [6]. Moreover, the result in experiment [7], in experiment [8], in [9], in experiment [10], in [11] and in experiment [12] was inactive. Also, the outcome in experiment [18], in [13], in [14], in experiment [15], in [16] and in experiment [17] was inactive.

Consider `Nc1ccc(Cc2ccc(N)cc2)cc1`, for which the outcome in [1], in [19], in [3], in experiment [4], in experiment [5] and in [6] was inactive. Besides, the result in experiment [7], in experiment [8], in experiment [9], in experiment [20], in [10] and in experiment [11] was inactive. Moreover, the result in experiment [12], in experiment [18], in [13], in [14], in [15] and in experiment [16] was inactive. Besides, the result in experiment [17] was inactive.

For `CC(C)(C)C(O)(CCc1ccc(Cl)cc1)Cn1cncn1` (stereo not given), the molecule was classed as inactive in experiment [1], in experiment [3], in experiment [4], in experiment [5], in experiment [6] and in experiment [7]. The result in experiment [8], in [9], in experiment [20], in [10], in experiment [11] and in experiment [12] was inactive. For the same molecule, the outcome in experiment [18], in [13], in experiment [14], in experiment [15] and in experiment [17] was inactive.

As to `ClC1=C(Cl)C2(Cl)C3C(Cl)C=CC3C1(Cl)C2(Cl)Cl` (stereo not given), the molecule was called inactive in experiment [1], in experiment [2], in experiment [11], in experiment [14] and in experiment [15]. For the same molecule, the AC50 was 26.8 µM (active) in experiment [3]; 28.6 µM (active) in experiment [4]; 30 µM (active) in [5]; 24.1 µM (active) in experiment [6]; 22.7 µM (active) in experiment [7]; 32.7 µM (active) in [8]. Further, the AC50 in experiment [9] was 35.7 µM (active); in experiment [10] it was 28.7 µM (active); in [12] it was 37.3 µM (active); in experiment [18], 28.5 µM (active); in [13] it was 33.4 µM (active); in experiment [16], 34.7 µM (active). Moreover, the AC50 in experiment [17] is 20 µM (active).

For `COC(=O)c1ccccc1N`, the result in [2], in experiment [19], in [3], in experiment [4], in experiment [5] and in experiment [6] was inactive. In addition, the result in experiment [7], in experiment [8], in [9], in experiment [20], in [10] and in experiment [11] was inactive. The outcome in [12], in experiment [18], in [13], in [14], in experiment [15] and in [16] was inactive. Also, in experiment [17], the result was inactive.

Turning to `Nc1ccc(N=Nc2ccccc2)cc1`, the molecule was called inactive in [1], in experiment [3], in [4], in experiment [5], in experiment [6] and in experiment [7]. The outcome in experiment [8], in [9], in experiment [20], in experiment [11], in [12] and in experiment [14] was inactive. For the same molecule, the outcome in experiment [15], in [16] and in [17] was inactive. In addition, the AC50 in experiment [10] is 20 µM (active); in experiment [13], 13.1 µM (active).

The values above are taken from PubChem BioAssay (EPA / NIEHS).
